Results taken from PubChem BioAssay AID1917 (Vanderbilt High Throughput Screening Facility, 2009).
In all, about 3,000 compounds went through this assay and about 1,600 (53%) were called active. Roughly 10% stayed inconclusive and do not appear here. The set was probably picked from earlier hits. Only a sample is shown. Unmarked numbers belong to inactive results.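 The calls were made as follows: active = Flux at 10 µM at least 3 SD below or above vehicle control mean in one or both replicates; inconclusive = no clear call, values can overlap the other calls; inactive = the rest.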

These molecules were tested against ATP-sensitive inward rectifier potassium channel 1 (Homo sapiens) (UniProt P48048) (assay: retested modulators of human Kir1.1 channel – cell-based, thallium flux, duplicate, resupplied hits, confirmation (AID 1917)). Conditions: ROMK thallium flux, fluorescence ratio; at 10 µM; stronger effect = lower value.
Sequence of ATP-sensitive inward rectifier potassium channel 1 (Homo sapiens) (P48048 whole entry, looked up): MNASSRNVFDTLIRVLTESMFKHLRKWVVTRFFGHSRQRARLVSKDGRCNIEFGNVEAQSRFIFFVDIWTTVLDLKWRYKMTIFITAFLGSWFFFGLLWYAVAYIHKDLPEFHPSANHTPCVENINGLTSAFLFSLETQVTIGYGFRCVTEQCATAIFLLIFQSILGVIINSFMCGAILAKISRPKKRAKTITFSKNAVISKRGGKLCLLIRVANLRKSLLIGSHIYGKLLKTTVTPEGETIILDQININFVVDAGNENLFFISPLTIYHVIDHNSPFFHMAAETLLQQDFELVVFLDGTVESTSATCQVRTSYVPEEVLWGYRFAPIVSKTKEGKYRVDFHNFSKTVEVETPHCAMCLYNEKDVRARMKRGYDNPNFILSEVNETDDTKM

SMILES | normalized thallium flux (F/F0 slope)
Clc1ccc2nc3c(c(-c4ccccc4)c2c1)CNCC3 | 0.0588 (active)
N#Cc1ccc(Cn2cc(C(=O)c3ccco3)c3ccccc32)cc1 | 0.0753
Cc1nc2ccccn2c1P(=S)(N1CCCCC1)N1CCCCC1 | 0.0668 (active)
Cc1cc(C=C2C(=O)NC(=O)NC2=O)c(C)n1-c1ccncc1 | 0.0636 (active)
CCCCCCCCCCCCn1ccc(=N)cc1 | 0.0386 (active)
NC(=O)Nc1cccc(C(F)(F)F)c1 | 0.0825
CC1(C)Cc2c(C#N)c(N3CCNCC3)nc(-c3ccco3)c2CS1 | 0.0568 (active)
COc1ccccc1N=Nc1c(O)[nH]c(=S)[nH]c1=O | 0.0657 (active)
